High-throughput results (PubChem)
This is a sample that favours compounds with a hit; in the whole collection about 1.1% have one here.
SRC1 inh – inhibitors of human steroid receptor coactivator 1 (SRC1) | HEK293 GAL4-SRC1 luciferase reporter, luminescence | actives 0.12% (n = 360,000) | inhibition, % at 3.6 µM | AID 588354;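 active = inhibition above the campaign mean plus 3 SD, with each screening campaign given its own cutoff, cut at about 60% in these data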;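 note: 0% = DMSO treated cells and 100% = gossypol at 36 µM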
NR2F2 inh – NR2F2 (human) inhibition, primary screen; P24468; HEK293T NGFI-A luciferase reporter, luminescence; inhibition, % at 8.6 µM; actives 0.7% (n = 370,000);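 active = inhibition above a per-plate cutoff, mean inhibition of test wells between control levels plus 3 SD, cut at about 38% in these data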;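 note: cells cotransfected with COUP-TFII expression vector driving the NGFI-A reporter; 0% = median of COUP-TF2 test wells and 100% = reporter-only cells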
Target sequence (P24468 whole entry, looked up): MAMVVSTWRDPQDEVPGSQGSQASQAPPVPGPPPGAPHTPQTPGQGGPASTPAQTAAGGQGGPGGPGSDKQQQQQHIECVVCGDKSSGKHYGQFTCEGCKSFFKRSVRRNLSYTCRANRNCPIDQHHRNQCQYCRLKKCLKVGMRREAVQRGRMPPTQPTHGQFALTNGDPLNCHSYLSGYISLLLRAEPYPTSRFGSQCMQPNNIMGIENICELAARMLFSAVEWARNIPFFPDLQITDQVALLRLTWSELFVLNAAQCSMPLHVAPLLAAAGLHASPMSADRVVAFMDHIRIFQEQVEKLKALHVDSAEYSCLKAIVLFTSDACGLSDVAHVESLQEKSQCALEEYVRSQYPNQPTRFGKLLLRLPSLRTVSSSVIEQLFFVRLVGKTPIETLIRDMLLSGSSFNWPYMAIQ
NCOA2 inhibitor – inhibits human steroid receptor coactivator 2; Q15596; HEK293 GAL4-SRC2 luciferase reporter, luminescence; inhibition, % at 9 µM; actives 0.17% (n = 370,000); AID 651957;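 active = inhibition above the mean inhibition of all tested compounds plus 3 SD, set per campaign, cut at about 52% in these data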;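 note: 0% = DMSO treated cells and 100% = cells given Gossypol at 36 µM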
NR5A2 inv ag – suppresses constitutive activity of human LRH-1 | O00482 | HEK293T StAR-luciferase reporter, LRH-1 transfected, 24 h | inhibition, % at 3.6 µM | actives 0.13% (n = 360,000);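 active = inhibition above the mean inhibition of all tested compounds plus 3 SD, cut at about 73% in these data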;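 note: 0% = DMSO wells and 100% = reporter-only cells lacking LRH-1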
GalR3 antagonist – human GalR3 antagonism | inhibition, % at 3 µM | HEK293 GalR3-CNG cAMP membrane potential fluorescence; galR3 body fused to GalR1 C-terminus | AID 651719 | actives 0.44% (n = 360,000) | O60755;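 active = inhibition above the screen-wide average plus 3 SD, cut at about 13% in these data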;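 note: forskolin and galanin both at EC90 stimulate the cells; cAMP rise reported by CNG channel membrane potential dye signal; 0% = forskolin plus galanin with DMSO and 100% = forskolin alone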
Target sequence (O60755 1-299 limits assumed): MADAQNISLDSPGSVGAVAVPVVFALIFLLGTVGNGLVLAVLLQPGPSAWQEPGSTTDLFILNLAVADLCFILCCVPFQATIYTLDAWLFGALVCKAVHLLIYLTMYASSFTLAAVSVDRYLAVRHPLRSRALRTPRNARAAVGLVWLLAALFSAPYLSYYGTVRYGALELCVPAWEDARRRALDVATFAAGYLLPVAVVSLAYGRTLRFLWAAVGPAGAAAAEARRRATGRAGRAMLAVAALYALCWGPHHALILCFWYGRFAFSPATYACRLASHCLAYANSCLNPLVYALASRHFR
NCOA3 inh – inhibitors of human steroid receptor coactivator 3 (SRC3); actives 0.17% (n = 360,000); Q9Y6Q9; inhibition, % at 3.6 µM; HEK293 GAL4-SRC3 luciferase reporter, luminescence; AID 588352;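 active = inhibition above a per-campaign cutoff, the mean of all compounds plus 3 SD, cut at about 60% in these data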;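 note: 0% = DMSO-treated cells and 100% = gossypol-treated cells at 36 µM; higher means less SRC3-driven luciferase light from the GAL4 reporter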
VP16 Luc counter – inhibits VP16 reporter, flagging COUP-TFII antagonist hits | AID 687007 | inhibition, % at 8.5 µM | shares compounds with NR2F2 inh | actives 25% (n = 2,500) | HEK293 Gal4-VP16 luciferase reporter, luminescence; in the data active = inhibition above about 13%
COUP-TFII conf – confirmation of human COUP-TFII (NR2F2) inhibitors; AID 687008; shares compounds with NR2F2 inh; inhibition, % at 8.5 µM; HEK293 NGFI-A luciferase reporter, luminescence; actives 45% (n = 2,500);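 active = mean inhibition over three repeats above a set limit taken from the earlier primary screen, cut at about 38% in these data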;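 note: 100% = cells given the luciferase reporter alone without the COUP-TF2 vector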
Starred values were filed as active, the others as inactive; x = no result given.

SMILES | SRC1 inh | NR2F2 inh | NCOA2 inhibitor | NR5A2 inv ag | GalR3 antagonist | NCOA3 inh | VP16 Luc counter | COUP-TFII conf
CCOc1ccc(-n2c(-c3ccc(OC)cc3)c[n+]3c2CCCCC3)cc1 | 29.8 | 82.7* | -5.4 | 84.5* | 55.6* | 46.2 | 19.6* | 72.3*
CCc1ccccc1NC(=O)Cn1cccc1C1=NC(c2ccccc2)CO1 (stereo not drawn) | -28.3 | 19.8 | 0.1 | 2.8 | -5.4 | -3.0 | x | x
C=CCN1[C@H](CO)[C@H](c2ccc(C#CC3(O)CCCC3)cc2)[C@@H]1C#N | x | 9.7 | 16.3 | x | x | x | x | x
COC(=O)C[C@@H]1CC[C@@H]2[C@H](COc3ccc(NC(=O)c4cccc(OC)c4)cc3C(=O)N2C)O1 | x | 20.1 | -7.2 | x | x | x | x | x
O=C(Nc1ccc(Cl)c(S(=O)(=O)N2CCOCC2)c1)c1ccc(Cl)nc1 | 17.6 | 44.1* | -2.4 | 12.7 | 1.3 | -0.3 | 3.3 | 16.0
COc1ccc(CCN(Cc2cccs2)S(=O)(=O)c2ccc(F)cc2)cc1OC | x | 47.4* | 31.4 | x | x | x | 4.4 | 13.8
O=C(Nc1ccc(Cl)c(Cl)c1)C1CCN(c2nnc(-n3cccc3)s2)CC1 | x | -1.3 | 1.9 | x | x | x | x | x
CCCOc1ccc(/C=N/Nc2ccccc2[N+](=O)[O-])c(O)c1 | 35.6 | 44.1* | -16.6 | -2.8 | -4.5 | 46.8 | -47.9 | 46.5*
COCCn1nnnc1C(c1cccs1)N1CCN(c2nc3ccccc3s2)CC1 (stereo not drawn) | 10.4 | -5.1 | 5.3 | -2.9 | -1.8 | -5.7 | x | x
Cc1ccc(F)cc1CNC(=O)c1cc(COc2ccc3ncccc3c2)on1 | 1.1 | 41.1* | 21.2 | -3.9 | -10.3 | 14.7 | 6.1 | 49.5*
CN(C)c1ccc(C=C2SC(=S)N(Cc3ccco3)C2=O)cc1 | -14.3 | 39.5* | -11.7 | 21.2 | -4.7 | -10.9 | -18.4 | -1.5
Nc1nc(NCc2ccco2)nc(N2CCCCCC2)c1[N+](=O)[O-] | -8.5 | 47.7* | 19.8 | -5.3 | -8.1 | 38.0 | 1.7 | 23.2
c1ccc(CCSc2nnc(-c3cccnc3)n2Cc2ccccc2)cc1 | x | -4.8 | -7.5 | x | x | x | x | x
Cc1cccn2cc(-c3ccc(NC(=O)Cc4ccccc4)cc3)nc12 | 7.4 | 54.0* | 0.1 | -10.7 | x | -16.3 | 0.4 | -16.5
S=C(NN=C(c1ccccc1)c1ccccn1)N(Cc1ccccn1)Cc1ccccn1 | 65.9* | 54.2* | 23.4 | 69.9 | -6.3 | 71.4* | 2.5 | 45.1*
C[C@H]1[C@@H](NC(=O)c2ccc(C(C)(C)C)cc2)CC[C@@]23CCCN2C(=O)CCC[C@@H]13 | x | -3.9 | x | x | x | x | x | x
C[N+]1=C(N)N[C@@]2(C=C3CCCCC3n3c(=O)n(-c4ccccc4)c(=O)n32)C1 (stereo partly drawn) | x | -2.3 | -11.2 | x | x | x | x | x
COCc1[nH]nc2c1C(c1ccc3c(c1)OCO3)N(c1ccc(OC)cc1)C2=O (stereo not drawn) | x | -26.7 | 17.3 | x | -2.8 | x | x | x
Cc1onc(-c2ccccc2)c1C(=O)NC(=S)NNC(=O)c1ccc(O)cc1O | 64.0* | 50.4* | 22.7 | 88.8* | -9.0 | 72.6* | 15.3* | 54.3*
COC(=O)N(C)C[C@H]1OCc2cn(nn2)CCCC(=O)N([C@H](C)CO)C[C@@H]1C | x | -12.9 | -15.6 | x | 6.8 | x | x | x
COC(=O)[C@]12C[C@H](CC(=O)NCCC(C)C)C(=O)N(Cc3ccc4c(c3)OCO4)C1=C[C@H](C(C)(C)C)O[C@@H]2C | x | 18.2 | -23.8 | x | -6.8 | x | x | x
CCN(CC)S(=O)(=O)c1ccc(/C=C/C(=O)Nc2cccc(F)c2)cc1 | -16.9 | 38.0* | 11.1 | -8.0 | -5.4 | -12.6 | -68.9 | 4.2
COc1ccc(C(NC(C)=O)c2cc(Cl)c3cccnc3c2O)cc1OC (stereo not drawn) | 20.5 | -9.4 | -14.9 | -7.5 | -4.8 | 23.6 | x | x
CCc1ccc(NC(=O)C2CCN(S(=O)(=O)c3ccc4c(c3)NC(=O)C(C)S4)CC2)cc1 (stereo not drawn) | 1.2 | 58.3* | 17.2 | -8.1 | -9.5 | 3.4 | 7.9 | 39.5*
CCCCOCC1CN(Cc2ccccc2OC)S(=O)(=O)c2cc(Cl)ccc2O1 (stereo not drawn) | x | -6.4 | -23.5 | x | -6.5 | x | x | x
SMILES | SRC1 inh | NR2F2 inh | NCOA2 inhibitor | NR5A2 inv ag | GalR3 antagonist | NCOA3 inh | VP16 Luc counter | COUP-TFII conf
C#CC[N+](C)(C)CCCCCCCCCCCC | 38.6 | 41.3* | 31.3 | 53.1 | 4.1 | 59.4 | 0.6 | 29.9
CN1/C(=C\C(=O)C[n+]2ccc3ccccc3c2)C(C)(C)c2ccccc21 | 16.4 | 78.8* | 4.4 | 60.6 | -7.5 | 51.1 | 16.8* | 52.0*
C[C@H]1[C@@H]2C[C@@]3(O[C@H](c4ccccn4)N=C3C[C@@H]1c1ccccc1)N(Cc1ccncc1)C2=O | x | -7.2 | -18.6 | x | -7.2 | x | x | x
CCN(CC)c1ncnc2c1[nH]c1ccccc12 | 8.5 | 1.9 | -5.1 | 11.2 | -4.8 | -6.0 | x | x
Nc1[nH]c(C(=O)c2ccc(Br)cc2)c(-c2ccc3ccccc3c2)c1C(=O)NCCc1c[nH]c2ccccc12 | x | 10.7 | 8.3 | x | -2.5 | x | x | x
O=S1(=O)c2c(NCc3ccco3)cccc2Oc2ccccc2CN1Cc1cn(Cc2ccccc2C(F)(F)F)nn1 | x | 6.4 | -25.2 | x | x | x | x | x
COc1ccc(CN(C)C(=O)c2ccc(OCC(=O)Nc3cccc(C(F)(F)F)c3)c(OC)c2)c(OC)c1 | 6.6 | 70.9* | 16.7 | 11.6 | 54.8* | 29.3 | 1.6 | 58.7*
CC(C)c1ccc(C(=O)Nc2cc(Cl)ccc2C(=O)O)cc1 | x | 7.0 | x | x | x | x | x | x
Cc1cc(C(=O)CN2C(=O)c3ccccc3S2(=O)=O)c(C)n1CC1CCCO1 (stereo not drawn) | 80.2* | 93.4* | 88.5* | 89.1* | 4.8 | 87.9* | 86.0* | 96.5*
C(=N\Nc1ccc2ccccc2n1)/c1ccc2c(c1)OCCO2 | 60.0 | 64.1* | 52.0 | 42.8 | -5.3 | 57.2 | 38.4* | 70.0*
O=C1/C(=C/c2ccccc2)CN(C(=O)CCN2CCOCC2)C/C1=C\c1ccccc1 | -44.8 | 57.0* | 13.3 | 52.9 | 1.2 | 12.6 | 34.5* | 26.1
Cc1c(C(=O)N2CCC(C)CC2)oc2ccc3c(c12)C(O)CC1(CCCCC1)O3 (stereo not drawn) | -54.8 | 38.0* | 10.7 | 2.9 | -7.8 | -13.7 | -3.9 | 5.1
Cc1ccc(C(=O)N(C)[C@H]2C[C@H]3c4[nH]c5c(-c6cccc(C)c6)cccc5c4CCN3C[C@H]2[C@H](C)O)cc1 | x | 15.8 | 5.1 | x | x | x | x | x
CCOc1ccc(CCNC(=O)Cc2ccccc2)cc1OCC | x | 8.4 | x | x | x | x | x | x
C=C(C)[C@@H]1CC2=C(OC)C(CC=C(C)C)(CC=C(C)C)C(=O)C(C(=O)c3ccccc3)=C2O1 | x | 5.0 | 14.7 | x | x | x | x | x
